ALOX12 inh: inhibitors of human 12S-lipoxygenase ALOX12. purified 12hLO, xylenol orange hydroperoxide absorbance. Potency, µM (doses to about 108 µM), for the others: at the highest dose activity change, negative = inhibition, hits mostly inhibitors. 580,000 tested, 1.1% active; further: on the % scale 0 is the no-effect control and ±100 the full control effect
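Purified human 12hLO (150 nM final) in 25 mM Hepes, 0.01% Triton X-100, pH 7.0 was preincubated 15 min at room temperature with compound. Then 40 uM arachidonic acid was added, 30 min. Hydroperoxide was read by Fe-XO absorbance ratio 573/405 nm.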
BAZ2B block: inhibitors of human BAZ2B bromodomain; Q9UIF8; Potency, µM (series often up to 114 µM), inactives show top-dose activity change, negative = inhibition, most hits filed as inhibitors; AlphaScreen BAZ2B-H3K14Ac peptide displacement; 360,000 tested, 4.4% active; further: on the % scale 0 is the no-effect control and ±100 the full control effect; nearly all actives have a fitted effect of over 60% in size
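Complex of BAZ2B and biotin-H3K14Ac (50 nM apiece) forms over 30 min at RT, then faces library compounds up to 110 uM for another 30 min; AlphaScreen beads added, 20 min dark incubation, luminescence read.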
Sfp PPTase inh: Sfp phosphopantetheinyl transferase inhibition. Q9F4F7. Biochemical Sfp PPTase activity, qHTS. Potency, µM, for the others: largest response in the series, negative = inhibition, usual class: inhibitors. 310,000 tested, 3.5% active;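 further: the enzyme is Sfp with the accession as filed and its product quenches rhodamine fluorescence; 0% = enzyme reaction without inhibitor and -100% = no enzyme wells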
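Buffer: 50 mM Hepes-Na pH 7.6, 10 mM MgCl2, 0.01% Nonidet P-40, 0.01% BSA. Enzyme 15 nM, pre-exposed to compound 15 min; substrates then added and fluorescence change tracked over 30 min.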
JMJD2A Tudor inh: blocks the human JMJD2A Tudor domain. O75164. AlphaScreen JMJD2A-Tudor / H3K4me3 peptide binding. Potency, µM (doses to about 114 µM), for the others: at the top dose activity change, negative = inhibition, hits mostly inhibitors. 390,000 tested, 4.4% active. AID 504339; further: on the % scale 0 is the no-effect control and ±100 the full control effect; nearly all actives have a fitted effect of over 50% in size
HP1b binding inh: inhibitors of HP1-beta chromodomain binding to methylated histone tails. Potency, µM (top dose mostly 114 µM), inactives show at the top dose activity change, negative = inhibition, most hits filed as inhibitors. AID 540317. P83916. 390,000 tested, 0.56% active. AlphaScreen HP1-beta / biotin-H3K9me3 peptide binding; further: nearly all actives have a fitted effect of over 70% in size
Target sequence (P83916 whole entry, looked up): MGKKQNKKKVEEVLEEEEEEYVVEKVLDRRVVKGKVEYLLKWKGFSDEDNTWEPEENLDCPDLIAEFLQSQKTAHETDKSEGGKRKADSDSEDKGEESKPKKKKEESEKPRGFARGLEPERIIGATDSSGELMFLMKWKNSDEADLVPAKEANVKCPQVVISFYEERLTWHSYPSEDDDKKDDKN
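Compound inhibition of the preformed complex between 50 nM HP1-beta and 50 nM biotinylated H3K9me3 peptide was read by AlphaScreen. Buffer was PBS pH 7.4 with 0.01% Tween-20. Incubations ran 30 min at room temperature, with 10 ug/mL donor/acceptor beads.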
G9a block: blocks human histone lysine methyltransferase G9a; Q96KQ7; Potency, µM (titrated, usually from 102 µM), for inactives: at the top dose activity, negative = inhibition, actives largely listed as inhibitors; 350,000 tested, 8.8% active; G9a H3K9 monomethylation, AlphaScreen, 2 h; AID 504332; further: on the % scale 0 is the no-effect control and ±100 the full control effect; nearly all actives have a fitted effect of over 75% in size
Target sequence (Q96KQ7 913-1193 limits assumed): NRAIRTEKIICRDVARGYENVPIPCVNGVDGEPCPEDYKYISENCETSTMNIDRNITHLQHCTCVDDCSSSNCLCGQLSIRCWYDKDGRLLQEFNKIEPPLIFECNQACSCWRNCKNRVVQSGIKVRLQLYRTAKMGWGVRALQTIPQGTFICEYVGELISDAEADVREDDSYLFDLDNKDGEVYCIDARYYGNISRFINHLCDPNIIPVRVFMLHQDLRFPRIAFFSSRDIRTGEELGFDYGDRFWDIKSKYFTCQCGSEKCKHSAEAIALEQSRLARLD
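Using a bead-based AlphaScreen, monomethylated H3K9 product from 2 h room-temperature reactions (G9a 20 nM, peptide 500 nM, SAM 20 uM) was detected with 0.5 ug/mL rabbit anti-H3K9me1 antibody.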
Numbers without * were called inactive; ? = inconclusive; . = no result given; [ ] = another dose, or the depositor's remark. Compounds with a hit are over-represented: about 8.7% of the library has one in this group of screens. The call rests on the fitted dose curve; in most records, active means well fitted curve in the direction sought with a large enough effect; inconclusive means small, poorly fitted or top-dose-only effect, or another doubt; inactive means no such curve, though single readings can be large; an effect the other way counts as inactive or inconclusive. Potency means the concentration at half of the fitted maximal effect.

SMILES	ALOX12 inh	BAZ2B block	Sfp PPTase inh	JMJD2A Tudor inh	HP1b binding inh	G9a block
O=C1CC2CCCC(C1)N2C(=O)c1ccc(C(F)(F)F)cc1	1%[176 µM]	.	.	.	.	.
Cc1ccc(S(C)(=O)=O)cc1C(=O)OCC(=O)C(C)(C)C	-3%	.	.	.	.	.
O=C(NC1CC1)C1CCN(S(=O)(=O)c2cc(Cl)ccc2Cl)CC1	-12%	56µM*	-20%	-2%	26%	13µM*
COc1cccc(CN(CCC(=O)O)Cc2cccc(OC)c2)c1	18µM*	.	.	.	.	.
CCCCn1c(N)c(N(CC(C)C)C(=O)C2CCCN(C(=O)c3ccc(Cl)cc3)C2)c(=O)[nH]c1=O (stereo unspecified)	6%	-4%	.	-10%	17%	?
CSCCC(NC(=O)/C(=C/c1ccco1)NC(=O)c1ccco1)C(=O)O (stereo unspecified)	3%	.	.	40µM*	16%	.
CC(=O)NCCc1ccc(O)c(O)c1	.	.	.	.	.	2µM*
S=C(NCCCN(Cc1ccc(Cl)cc1)c1ccc(Br)cn1)NCc1ccc2nc[nH]c2c1	.	.	.	50µM*	-15%	.
C/C(=N\NC(=O)c1ccccn1)C12CC3CC(CC(C3)C1)C2	3%	50µM*	6%	?	36%	?
Cc1cc2n(CC(O)COc3ccc(Cl)cc3)c(=O)c3ccccc3n2n1 (stereo unspecified)	-15%	.	.	.	.	.
Cc1c(NC(=O)C(=O)/C=C(/O)c2ccccc2)c(=O)n(-c2ccccc2)n1C	-6%	50µM*	-6%	20µM*	14%	8.9µM*
Nc1n[nH]c(N)c1N=Nc1cccc(F)c1	-14%	40µM*	2%	?	-17%	?
CC(=O)NC(CC(=O)O)C(=O)NC(CCC(=O)O)C(=O)O (stereo unspecified)	.	.	12%	.	.	.
CCOc1ccccc1NC(=O)CCNS(=O)(=O)c1ccc(NC(C)=O)cc1	20%	4%	13%	3%	38%	19%
O=C(N/N=C/c1ccc([N+](=O)[O-])o1)c1cc2c(ccc3ccccc32)o1	-26%	56µM*	?	?	-10%	.
O=C(COC(=O)CCN1C(=O)/C(=C\C=C\c2ccccc2)SC1=S)Nc1cc(F)ccc1F	?	20µM*	-24%	40µM*	?	?
COc1ccc(OC)c(/C=N/NC(=O)c2ccc(=O)[nH]n2)c1	3%	-35%	0%	-13%	12%[57 µM]	-15%[59 µM]
NC(=S)N/N=C/c1cccc(O)c1O	?	8.9µM*	15%	28µM*	26%	?
CCc1ccc(-n2nc3cc(C)c(NC(=O)c4ccccc4C)cc3n2)cc1	?	?	.	89µM*	8%	7.9µM*
Fc1ccc(Cn2nnnc2C(c2ccc(Cl)cc2)N2CCSCC2)cc1 (stereo unspecified)	?	-1%	-6%	56µM*	4%	50µM*
Cc1ccc(NCc2n[nH]c(=S)n2-c2ccccc2)c(C)c1	-27%	?	11%	56µM*	1%	4µM*
COC(=O)CCN1CCN(S(=O)(=O)c2ccccc2Br)CC1	-22%	20µM*	?	0.79µM*	?	3.5µM*
CC1CCN(CC2CCCNCC2)CC1 (stereo unspecified)	81%	.	.	.	.	.
Cc1cc2ccccc2nc1SCC(=O)NC1CCCC1	?	4%	13%	14µM*	-1%	2%
CN(C)c1ccc2nc3c(=O)[nH]c(=O)nc-3n(CC(O)C(O)C(O)CO)c2c1 (stereo unspecified)	0%	40µM*	-20%	-30%	?	50µM*
O=C(CCNc1c(-c2ccccc2)nc2cnccn12)N1CCCC1	-14%	.	.	.	.	.
O=C(CSc1ncnc2ccccc12)N1CCCC1	-11%	-4%	25%	-12%	30%	-19%
CC1CCCCN1C(=O)C(NC(=O)c1cccs1)C1CCN(C(=O)C2CCCC2)CC1 (stereo unspecified)	-5%	.	.	.	.	.
C/C(=N/NC(=S)NCc1ccccc1)c1ccncc1	-5%	.	.	.	.	.
